For test [1], the system named is CRL-7250. In words: Cytotoxic Profiling of Annotated Libraries Using Quantitative High-Throughput Screening (AID 1296008). For max response: % is set by controls: 0 for no effect and ±100 for the full control effect. Note: nearly all actives have a fitted effect of over 60% in size. To be noted: Five cell lines viability, CellTiter-Glo ATP luminescence, 48-72 h; max response: active compounds read low. In a few lines:
(§1)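 Cells exposed to compounds for 48 or 72 hr at 37 degrees Celsius. Viability read as ATP-coupled luminescence with CellTiter-Glo after 10 min at room temperature.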

Test [2] deals with HaCat. The test is described as above. The note with it: Five cell lines viability, CellTiter-Glo ATP luminescence, 48-72 h; max response: active compounds read low. Put shortly: as §1
The test system of test [3] is KB-3-1. The description is as above. The note with it: Five cell lines viability, CellTiter-Glo ATP luminescence, 48-72 h; max response: active compounds read low. Put shortly:
as §1
A general note: Cellular ATP, detected with luciferase, serves as a proxy for viable cell number.

The test system of test [4] is NIH3T3. Described as above. The note with it: Five cell lines viability, CellTiter-Glo ATP luminescence, 48-72 h; max response: active compounds read low. In a few lines:
as §1

Test [5] deals with HACAT. In words: qHTS assay to identify novel small-molecules to repurpose for Merkel cell carcinoma treatment (AID 1296009). Note: nearly all actives have a fitted effect of over 60% in size. To be noted: MCC and control cell lines, CellTiter-Glo viability, 72 h; at 44.8 µM (top of the series) unless noted. Put shortly:
(§2)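 Cells were treated for 72 hr at 37 degree celsius with compounds in 8- or 11-point dose response. Viability was read by CellTiter-Glo luminescence, normalized to no-cell (cytotoxicity) and DMSO controls.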
On the technique in general: Quantitative high-throughput screening tests each substance at several concentrations.

The test system of test [6] is MCC-13. Described as above. The note with it: MCC and control cell lines, CellTiter-Glo viability, 72 h; series mostly up to 46 µM. In a few lines: as §2
Test [7] relates to MCC-26. The description is as above. The note with it: MCC and control cell lines, CellTiter-Glo viability, 72 h; series mostly up to 46 µM. Put shortly:
as §2

In test [8] the test system is MKL-1. The description is as above. To be noted: MCC and control cell lines, CellTiter-Glo viability, 72 h; series mostly up to 46 µM. In a few lines:
as §2

The test system of test [9] is MKL-2. The description is as above. The note with it: MCC and control cell lines, CellTiter-Glo viability, 72 h; series mostly up to 46 µM. Put shortly: as §2
In test [10] the test system is WaGa. The test is described as above. To be noted: MCC and control cell lines, CellTiter-Glo viability, 72 h; series mostly up to 46 µM. Put shortly:
as §2

In test [11] the test system is UISO. The description is as above. The note with it: MCC and control cell lines, CellTiter-Glo viability, 72 h; series mostly up to 46 µM. In a few lines:
as §2

For test [12], the system named is HEK293. In words: Cytotoxic Profiling of Annotated Libraries Using Quantitative High-Throughput Screening (AID 1296008). For max response: % is set by controls: 0 for no effect and ±100 for the full control effect. Note: nearly all actives have a fitted effect of over 60% in size. To be noted: Five cell lines viability, CellTiter-Glo ATP luminescence, 48-72 h; max response: active compounds read low. In a few lines: as §1
Test [13] deals with C33A. In words: Primary qHTS to identify gynecologic anti-cancer compounds using libraries of approved drugs and bioactive compounds (AID 1345084). Note: nearly all actives have a fitted effect of over 55% in size. The note with it: Gynecologic cancer cell panel viability, ATPlite luminescence, 48 h; series mostly up to 57.5 µM. In a few lines:
(§3)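 Cell viability after 48 h drug treatment, ATPlite luminescence readout; five doses.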

Test [14] deals with CASKI. The description is as above. To be noted: Gynecologic cancer cell panel viability, ATPlite luminescence, 48 h; series mostly up to 57.5 µM. Put shortly:
as §3

For test [15], the system named is HeLa. The test is described as above. The note with it: Gynecologic cancer cell panel viability, ATPlite luminescence, 48 h; series mostly up to 57.5 µM. In a few lines:
as §3

Test [16] concerns Es-2. The test is described as above. The note with it: Gynecologic cancer cell panel viability, ATPlite luminescence, 48 h; series mostly up to 57.5 µM. In a few lines:
as §3

Test [17] has as its system TAB165. Kind of test: qHTS profiling for inhibitors of Plasmodium falciparum proliferation (AID 504749). Note: nearly all actives have a fitted effect of over 60% in size. The note with it: P. falciparum in erythrocytes, SYBR Green DNA, 72 h; series mostly up to 28.7 µM. In a few lines: (§4)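 P. falciparum-infected erythrocytes (0.3% parasitemia, 2.5% hematocrit) incubated with compound 72 h at 37 C, 5% CO2. Parasite DNA detected by SYBR Green after lysis, overnight at room temperature; normalised to 0.29 uM artemisinin and DMSO.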

The subject of test [18] is W2. The test is described as above. The note with it: P. falciparum in erythrocytes, SYBR Green DNA, 72 h; series mostly up to 28.7 µM. In a few lines:
as §4

Several values for one entry are separate records, joined by “and”; a condition that tells them apart may be missing. Equal entries are not always repeated. Inconclusive results are not listed. A number with no mark means an inactive call. Activity calls are given as the source filed them. Calls come from the whole dose curve; as a rule, active = well fitted curve in the direction sought with a large enough effect; inconclusive = small, poorly fitted or top-dose-only effect, or another doubt; inactive = no such curve, though single readings can be large; an effect the other way counts as inactive or inconclusive.
Potency is the fitted concentration of half-maximal effect.

Consider `CCc1cc(C(C)=NOCc2ccc(C3CCCCC3)c(C(F)(F)F)c2)ccc1CN1CC(C(=O)O)C1`, for which the max response in test [1] was 2.27%; in test [4], -5.84%. Also, the call in [2], in [3] and in test [5] was inactive. Moreover, the Potency entry in [6], in test [7], in test [8] and in test [10] was “inactive” each time. Moreover, the Potency in test [9] is 6.62 µM (active).
Turning to `C=C1C(=CC=C2CCC[C@]3(C)[C@@H]([C@H](C)CCCC(C)(C)O)CC[C@@H]23)C[C@@H](O)C[C@@H]1O`, the values for the max response in test [1] and in test [3] were -5.17% and -11.2%, respectively. Besides, the call in [2] and in test [5] was inactive. For the same molecule, the Potency in [4] was 0.0033 µM (active); in [8], 16.6 µM (active); in test [9], 6.62 µM (active); in [10], 1.48 µM (active).
Take `C[C@](Cc1c[nH]c2ccccc12)(NC(=O)OC1C2CC3CC(C2)CC1C3)C(=O)NC[C@H](NC(=O)CCC(=O)O)c1ccccc1` (some centres undefined): the outcome in test [1], in test [2] and in test [5] was inactive. Besides, the figures for the max response in test [3] and in [4] were -2.86% and -5.4%, respectively. Also, the Potency entry in test [6], in test [8], in test [9], in test [11] and in [10] was “inactive” in each case.
For `Cn1cnc2c(F)c(Nc3ccc(Br)cc3F)c(C(=O)NOCCO)cc21`, the Potency in test [1] was 23.5 µM (active) and 7.31 µM (active). Moreover, the max response was -7.34% in test [12]; -0.774% and -5.49% in test [3]. Moreover, the Potency entry in [7], in [8], in [9], in test [11], in [10] and in test [13] was “inactive” each time. The Potency entry in test [14] and in test [15] was “inactive” throughout.
As to `c1ccc2c(Oc3nc(Nc4ccc(N5CCOCC5)cc4)c4ncn(C5CCCCC5)c4n3)cccc2c1`, the max response in [1] was -3.84% and 0.807%; in test [3] it was 8.53%; in test [4], 1.5% and -0.0324%. In addition, the molecule was called inactive in test [2] and in [5]. In addition, the Potency entry in test [6], in test [7], in test [8], in [9], in test [11] and in [10] was “inactive” in each case. The Potency entry in test [13], in [14], in [16] and in test [15] was “inactive” in each case.
In the case of `CCc1c(O)cc(O)c(C(=O)c2ccc(OCCN3CCOCC3)c(OC)c2)c1CC(=O)N(CCOC)CCOC`, the Potency is 1.32 µM (active) in test [1], 0.833 µM (active) in test [12], 11.8 µM (active) in test [4] and 1.48 µM (active) in test [11]. The Potency result in test [6] was “inactive”.
Consider `CC(=CC(=O)Nc1ccccc1C(=O)O)c1ccc2ccccc2c1`, for which the max response is -3.34% in test [1], -21% in test [3] and -22.4% in test [4]. The result in test [2] and in [5] was inactive. The Potency result in test [6], in test [7], in test [8], in test [9], in test [11] and in test [10] was “inactive” in each case.
For the molecule `CC(C)OC(=O)[C@H](C)N[P@](=O)(OC[C@H]1O[C@@H](n2ccc(=O)[nH]c2=O)[C@](C)(F)[C@H]1O)Oc1ccccc1`, the max response in [1] is -5.93%; in [2] it was -9.66%; in test [3], 1.17%; in test [4], -9.86%. Also, the Potency entry in [6], in test [7], in [8], in [9], in [11] and in test [10] was “inactive” in each case.
For the molecule `Oc1cc(-c2nc(-c3ccccc3)[nH]c2-c2ccncc2)ccc1Cl`, the max response in test [1] was -23.8%; in [3] it was -18.3%. Further, the Potency in test [12] is 23.5 µM (active). The Potency entry in [8], in test [9], in [11], in [13] and in test [15] was “inactive” throughout.
As to `CC(N[C@H]1CCCC[C@H]1NC(=O)c1ccc(Cl)cc1)c1cccc2ccccc12` (some centres undefined), the values for the max response in [1], in test [3] and in [4] were 2.81%, 1.61% and -12.9%, respectively. For the same molecule, the result in [2] and in [5] was inactive. Further, the Potency result in [6], in test [7] and in test [11] was “inactive” each time. Moreover, the Potency in test [9] was 0.418 µM (active).
As for `CC(O)(C#Cc1ccc2c(c1)N(c1nc(N)ncc1Cl)CC2)c1nccs1` (centres undefined), in test [12], the Potency is 26.4 µM (active). The max response was -12.6% in [2], -15.7% in [3] and -24.2% in test [4]. The Potency entry in test [6], in [7], in [8], in [9], in [11] and in test [10] was “inactive” throughout. Besides, the Potency result in [13], in test [14], in test [16] and in test [15] was “inactive” throughout.
As to `COc1cccc2c1C(=O)c1c(O)c3c(c(O)c1C2=O)C[C@@](O)(C(=O)CO)C[C@@H]3O[C@H]1C[C@H](N)[C@H](OC2CCCCO2)[C@H](C)O1` (some centres undefined), the Potency in [17] is 2.24 µM (active); in [18], 601 nM (active); in test [12], 0.332 µM (active); in test [2], 2.35 µM (active); in test [3] it was 833 nM (active); in test [4] it was 0.59 µM (active). The Potency was 5.26 µM (active) in [6]; 3.72 µM (active) in [7]; 2.64 µM (active) in [8]; 1.66 µM (active) in test [11]; 1.66 µM (active) in [10].
Turning to `FC(F)(F)c1ccc(Nc2nc3ccc(Oc4ccnc(-c5ncc(C(F)(F)F)[nH]5)c4)cc3[nH]2)cc1`, the Potency in test [1] was 13.2 µM (active) and 14.6 µM (active). In addition, the max response in test [2] is -7.61% and -42.8%. Besides, the Potency result in test [7], in test [13], in test [14], in [16] and in [15] was “inactive” throughout.
Turning to `C=CCNc1c(O)cc2c(O)c1C[C@@H](C)C[C@H](OC)[C@@H](O)[C@@H](C)C=C(C)[C@H](OC(N)=O)[C@@H](OC)C=CC=C(C)C(=O)N2`, the Potency in test [1] is 0.0372 µM (active); in [2] it was 0.372 µM (active); in test [3], 93.5 nM (active); in test [4], 0.59 µM (active); in test [6], 5.9 µM (active); in test [8] it was 11.8 µM (active). The Potency in test [11] was 2.35 µM (active); in test [10], 2.09 µM (active).
Turning to `OCCNC1CCCc2c1[nH]c1ccc(-c3ccccc3)cc21` (centres undefined), the Potency in test [12] is 13.2 µM (active); in test [3], 14600 nM (active); in test [4], 16.4 µM (active); in test [9], 26.4 µM (active); in test [15], 8.91 µM (active). The call in test [2] and in test [5] was inactive. The Potency entry in test [6], in test [7] and in test [16] was “inactive” throughout.
On to `O=C(Nc1cc2cc[nH]c2cn1)c1ccccc1`, for which the Potency was 18.7 µM (active) in [1]; 13.2 µM (active) in [4]; 14.8 µM (active) in test [8]; 1.41 µM (active) in [13]; 1.78 µM (active) in test [14]; 1.58 µM (active) in [16]. Further, the Potency in test [15] was 1.41 µM (active).

The values are drawn from PubChem BioAssay (NCATS).
